For 99 molecules, cytotoxicity results are on record in PubChem BioAssay AID620 (Sanford-Burnham Center for Chemical Genomics, 2007).

Out of some 87,000 compounds screened, about 360 (0.41%) were called active. The full list was thinned out, with actives kept by preference. Values without a mark were called inactive. No stated cut-off is given here; in the data, active means cytotoxicity above about 50%; inactive means the rest.

A short description of this assay: HT1080 cell viability loss – fluorescence readout (AID 620).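 Further: cells exposed to compound overnight then 4 h with Alamar Blue; 0% = vehicle DMSO and 100% = killing control.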 To be noted: at 10 µM, stronger effect = higher value.
With `Cc1ccc(N2CCN(S(=O)(=O)c3ccc(F)cc3)CC2)c(C)c1`, the cytotoxicity was -3.9%.
For the molecule `CC(C)Cn1c(N)c(S(=O)(=O)c2cccs2)c2nc3ccccc3nc21`, the cytotoxicity was 30.5%.
With `CCOc1ccccc1N1CCN(C(=O)C2c3ccccc3Oc3ccccc32)CC1` the figure was -0.5%; with `CCOCCCNC(=O)C1CCN(S(=O)(=O)N2CCCCC2)CC1`, 1.1%; with `COc1ccc(NC(=O)c2cc(OC)c(OC)c(OC)c2)cn1`, 3.1%.
The same measure for `O=C(c1ccc(F)cc1)N1CCN(c2ncccn2)CC1`: 2%; for `CCC(C(=O)c1ccc(O)cc1)c1ccccc1` (centres undefined): -4%.
The same measure for `CCN(CC)c1ccc(NC(=O)c2c(OC)cccc2OC)c(C)c1`: -1.4%.
Regarding `COc1ccc(S(=O)(=O)n2nc(-c3cc(OC)c(OC)c(OC)c3)cc2N)cc1OC`, the cytotoxicity is 1.5%.
With `CN(C)c1ccc(C(=O)c2ccc(N(C)C)c3ccccc23)cc1` the figure was 69.6% (active).
On to `Cc1c(NC(=O)CSc2nc3ccccc3n2C)c(=O)n(-c2ccccc2)n1C`, for which the cytotoxicity is 2.7%.
In the case of `Cc1ccc(S(=O)(=O)N2CCN(C(=O)c3ccc(OCc4c(C)noc4C)cc3)CC2)cc1`, the cytotoxicity was -2.3%.
As for `CCc1cccc(CC)c1NC(=O)CN1CC(C)SC1=NC1CCCCC1` (centres undefined), the cytotoxicity was -4.4%.
With `COc1ccc(S(=O)(=O)N2CCN(S(=O)(=O)c3ccc4c(c3)OCCO4)CC2)cc1` the figure was 2.3%; with `COc1ccccc1N1CCN(C(=O)c2cc3sccc3n2C)CC1`, -5.4%.
With `Cc1ccc(SCC(=O)NCCCN2CCOCC2)cc1` the figure was 4.3%; with `O=C(NCc1ccccc1)C1(c2ccccc2)CCN(S(=O)(=O)c2ccccc2)CC1`, -1.9%; with `CCOc1ccccc1NC(=O)Cn1nnc(C(=O)NCc2ccco2)c1N`, 56.8% (active).
With `CC(C)(C)C(=O)Nc1sc2c(c1C#N)CCCCC2` the figure was 5.8%; with `Cn1c(SCc2cc(=O)[nH]c3ccccc23)nnc1-c1ccc(Br)cc1`, 6%; with `O=C(N1CCN(c2ccccn2)CC1)N1c2ccccc2Sc2ccccc21`, 59.7% (active).
With `COc1ccc2nc(NCCO)[nH]c2c1`, the cytotoxicity was 3.7%.
On to `Cc1cccc(N2CCN(C(=O)c3ccc(CS(=O)(=O)c4ccccc4C)o3)CC2C)c1` (centres undefined), for which the cytotoxicity is 51.2% (active).
With `COc1cccc(NC(=O)Nc2ccc3c(c2)N(C)C(=O)CS3)c1` the figure was 6%; with `COc1ccccc1NC(=O)CSc1nnc(COc2ccc(Cl)cc2)n1Cc1ccco1`, -2%; with `COc1ccc(C(=O)N2CCN(c3cccc(Cl)c3)CC2)cc1`, -4.7%.
With `COc1ccccc1CNC(=O)CCS(=O)(=O)c1cccs1` the figure was -8.3%; with `CNC(=O)CSc1nnc(-c2ccco2)n1-c1ccccc1OC`, 25.4%; with `CN1CC[n+]2c(CN3C(=O)c4ccccc4C3=O)csc21`, 15.5%.
As for `Cc1c(NC(=O)c2ccccc2)c(=O)n(-c2ccccc2)n1C`, the cytotoxicity was -12.6%.
The same measure for `Cc1nc2ccc(NC(=O)c3ccc(Cl)c(NC(=O)c4cccs4)c3)cc2s1`: 3.4%; for `Cc1ccnc(NC(=O)c2cc(-n3cnnc3)ccc2Cl)c1`: 12.1%.
With `O=C(CSc1nnc(COc2ccc(Cl)cc2)o1)N1c2ccccc2CCc2ccccc21` the figure was 62.4% (active).
The same measure for `COc1ccc(NC(=O)CSc2nnc(-c3ccccc3C)n2C)cc1`: 3%; for `O=C1NC(c2ccccc2)C(C(=O)c2cccs2)=C1O` (centres undefined): -9.1%; for `CCN1C(=C2C(=O)c3ccccc3C2=O)C=Cc2ccccc21`: 12.1%.
In the case of `Nc1c(C(=O)NCc2ccc3c(c2)OCO3)c2nc3ccccc3nc2n1CCCN1CCOCC1`, the cytotoxicity was 52.9% (active).
With `CC(C)Cn1c(=O)c2c(c3ccccc31)OC(C)C(=O)N2` (centres undefined) the figure was -0.6%; with `O=C1CC(c2ccccc2)CC(O)=C1C=NCCCO` (centres undefined), 4.4%; with `Cc1cc(C(=O)OCC(=O)N2CCN(C(=O)c3ccco3)CC2)c(C)n1-c1ccc(F)cc1`, -4.9%.
On to `c1ccc2sc(-c3ccc4c(c3)OCO4)nc2c1`, for which the cytotoxicity is 0.6%.
With `Brc1ccc(-c2cn3cccnc3n2)cc1` the figure was 9.4%.
With `COc1nnc(-c2ccc(C)c(S(=O)(=O)NCCO)c2)c2ccccc12`, the cytotoxicity is 12.8%.
The same measure for `CCOc1ccccc1NS(=O)(=O)c1cccs1`: 56.5% (active).
The same measure for `CCC1Oc2ccccc2N(CC(=O)NCCCN2CCOCC2)C1=O` (centres undefined): -2.1%; for `Cc1sc2ncnc(NCC3CCCO3)c2c1C` (centres undefined): -6.6%.
In the case of `COCCCNC(=O)CC(NS(=O)(=O)c1ccc(Cl)cc1)c1ccco1` (centres undefined), the cytotoxicity is -9.5%.
With `CCCCCCSc1cc(C)nc2ncnn12` the figure was -4.5%; with `Cc1ccc(NCC(=O)N/N=C\C(Br)=C\c2ccccc2)cc1`, 8.3%.
The same measure for `COc1cccc(OCCSc2nnc3sc4ccccc4n23)c1`: 12.4%; for `COC(=O)c1[nH]c2c(c1C)C(=O)CC(c1cccs1)C2` (centres undefined): 58.6% (active); for `Cc1ccc(C2C(C(=O)O)c3ccccc3C(=O)N2C)o1` (centres undefined): 3.3%.
For the molecule `O=C(c1cc2ccccc2oc1=O)N(Cc1cccs1)C1CCS(=O)(=O)C1` (centres undefined), the cytotoxicity is 3.4%.
The same measure for `CCOC(=O)c1[nH]c2c(c1C)C(=O)CC(c1ccco1)C2` (centres undefined): 66% (active); for `O=C(NCc1ccc2c(c1)OCO2)c1nn(-c2ccccc2)c(=O)c2ccccc12`: -4.7%; for `Cn1cc(/C=N/n2cnc3scc(-c4ccccc4)c3c2=O)c2ccccc21`: 52.6% (active).
The same measure for `O=C(c1ccco1)N1CCN(C(=O)N2c3ccccc3Sc3ccccc32)CC1`: 60.9% (active); for `COc1ccc2c(c1OC)C(=O)OC2Nc1ncc(Br)cc1Br` (centres undefined): 6.2%.
With `CCOC(=O)CSc1nnc(Cn2c(=O)sc3ccccc32)n1C` the figure was 1.9%; with `COc1ccc(C2CC(=O)c3cnc(N4CCN(Cc5ccccc5)CC4)nc3C2)cc1` (centres undefined), 22.6%; with `CCCOc1ccc(Br)cc1/C=N/O`, -13%.
`COc1ccc2cc3c(N)c(C(=O)N4CCCC4)sc3nc2c1`: the cytotoxicity is 3.4%.
The same measure for `Cc1ccc2c(c1)c1c3n2CCN(C(=O)CN2CCN(C)CC2)C3CCC1` (centres undefined): 12.8%; for `COc1cccc(-c2cc(C(=O)Nn3cnnc3)c3ccccc3n2)c1`: 11.6%.
The same measure for `CCOc1c(OC)cccc1C1CC(=O)Nc2cc(OC)c(OC)cc21` (centres undefined): -2.2%.
The same measure for `COc1ccc(-c2cc(N)n(S(=O)(=O)c3c(F)c(F)c(F)c(F)c3F)n2)cc1OC`: 59.5% (active); for `CCOC(=O)c1c(C)sc2c1N(C(=O)CN1CCOCC1)c1cc(Cl)ccc1S2`: 12.4%.
For the molecule `O=S(=O)(Nc1cccc2ncccc12)c1cccs1`, the cytotoxicity is 85% (active).
In the case of `CCN(CC)C(=O)CN(C#N)c1nc(OC)nc(N(C)C)n1`, the cytotoxicity is 5.3%.
The same measure for `O=C(NC1=NCCS1)c1ccncc1`: -1.5%; for `CCCNC(=O)C1CCN(c2ccc(S(=O)(=O)N3CCOCC3)cc2Cl)CC1`: -9.5%.
The same measure for `Cc1ccc(C)c(CN2C(=O)C3(OCCCO3)c3ccccc32)c1`: -5.2%; for `COc1cc(C(=O)Nc2nc3ccccc3s2)ccc1OCc1c(C)noc1C`: -13%; for `COCCOC(=O)c1[nH]c2c(c1C)C(=O)CC(c1ccco1)C2` (centres undefined): 67.1% (active).
With `O=C(NCC(c1cccs1)N1CCOCC1)c1ccco1` (centres undefined) the figure was 9%; with `Oc1ccc(Nc2nc(-c3ccc(O)cc3)cs2)cc1`, 2.8%.
As to `COc1ccc(-n2c3c(cc(C(=O)Nc4ccc(C)cc4)c2=O)C(=O)CCC3)cc1`, the cytotoxicity is 14.6%.
The same measure for `COc1ccc(Br)cc1CN1CCCC(C(=O)N2CCCCCC2)C1` (centres undefined): 1.9%.
For `Clc1ccc(C2=Nn3c(nnc3-c3n[nH]c4c3CCC4)SC2)cc1`, the cytotoxicity is 6.1%.
With `COc1cccc(CNC(=O)c2cc3ccccn3n2)c1` the figure was 0%; with `CCOC(=O)CSC1=C(C#N)C(c2ccccc2OC)CC(=O)N1` (centres undefined), -1%.
With `COc1ccc(CNC(=O)CSc2nc(-c3ccccc3)cc(-c3cccs3)c2C#N)cc1` the figure was -13.6%.
With `Oc1ccc(Nc2nc(-c3ccc4ccccc4c3)cs2)cc1` the figure was 53.6% (active); with `CN(C)S(=O)(=O)c1ccc(S(=O)(=O)N(CC(=O)Nc2ccccc2)Cc2ccco2)cc1`, 4.9%; with `CCOC(=O)c1[nH]c(C)c(C(=O)Nc2ccccc2C)c1C`, 61.8% (active).
As for `CSc1nc2ccc(S(=O)(=O)N(C)C)cc2s1`, the cytotoxicity is -0.9%.
With `CCOc1ccc(-c2cc(C(=O)N3CCN(c4ccccn4)CC3)c3ccccc3n2)cc1` the figure was 52.4% (active).
The same measure for `Brc1ccc(-c2cn3c(n2)CCc2ccc4cccnc4c2-3)cc1`: 53.1% (active).
With `CCN1CCCC1CNC(=O)CN1C(=O)COc2ccc(C)cc21` (centres undefined) the figure was -4.1%; with `CSC1CCCCC1(O)CSc1nc2ccccc2o1` (centres undefined), -0.9%.
Regarding `CCOC(=O)CSc1nc(-c2cccs2)nc2c1c(=O)n(C)c(=O)n2C`, the cytotoxicity is 1.5%.
The same measure for `C=CCNC(=O)C12CC3(C)CC(C)(CC(C)(C3)C1)C2`: -24.6%; for `CCOc1ccc(C2=Nn3c(nnc3-c3ccc(OC)cc3)SC2)cc1`: 38%; for `Cn1c(=N)n(CC(O)c2cccc3ccccc23)c2ccccc21` (centres undefined): 57.8% (active).
With `COc1ccc(CCN/C=C2/CC(=O)NC2=O)cc1OC` the figure was 0.2%; with `COc1ccccc1NS(=O)(=O)c1ccc(Cl)cc1`, 11.9%; with `COc1ccc(-c2cc(C(F)(F)F)nc(S(C)(=O)=O)n2)cc1OC`, 10.4%.
Turning to `CC(=O)n1nc(-c2ccccc2)nc1NCc1ccc(F)cc1`, the cytotoxicity was -1.3%.
For the molecule `COC(=O)c1cc2ccsc2n1CC(=O)N(C)c1ccccc1`, the cytotoxicity was -3.5%.
